Compounds with a hit are over-represented: about 0.95% of the library has one in this group of screens.
RE007 growth inh: qHTS Assay for Inhibitors of the HIV-1 protein Vpr. S. pombe RE007 Vpr strain, BacTiter-Glo ATP luminescence, 24 h. Potency, µM (top dose mostly 92.2 µM), inactives show top-dose activity change, negative = less growth, actives largely listed as inhibitors. actives 0.21% (n = 360,000). AID 651644, 2012; active means well fitted falling curve with a large enough effect; inconclusive means small, poorly fitted or top-dose-only effect; inactive means no such curve, though single readings can be large or run the other way; further: nearly all actives have a fitted effect of over 50% in size
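Fission yeast RE007 carrying one integrated HIV-1 vpr copy, seeded at OD 0.01 in PMG+AL medium with 23 nL pinned compound. Grown 24 h at 30 degrees; viability read by BacTiter-Glo luminescence after 5 min.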
LmPK inhibitor: qHTS Assay for Inhibitors of Leishmania Mexicana Pyruvate Kinase (LmPK); purified LmPK, Kinase-Glo ATP luminescence, 1 h; Potency, µM (doses to about 57.5 µM), without a hit: at the highest dose activity change, negative = inhibition, hits mostly inhibitors; actives 0.37% (n = 290,000)
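Purified LmPK (0.1 nM) with 0.5 mM PEP and 0.1 mM ADP in imidazole buffer pH 7.2 with MgCl2/KCl, 1 h at room temperature. ATP formed was read by luciferase luminescence and normalized to no-enzyme and uninhibited controls.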
Giardia FBPA inh: qHTS Assay for Inhibitors of Fructose-1,6-bisphosphate Aldolase from Giardia Lamblia; A8B2U2; purified Giardia FBPA; Potency, µM (doses to about 59.6 µM), inactives show top-dose activity, negative = inhibition, most hits filed as inhibitors; actives 0.71% (n = 290,000); further: nearly all actives have a fitted effect of over 55% in size
Target sequence (A8B2U2 whole entry, looked up): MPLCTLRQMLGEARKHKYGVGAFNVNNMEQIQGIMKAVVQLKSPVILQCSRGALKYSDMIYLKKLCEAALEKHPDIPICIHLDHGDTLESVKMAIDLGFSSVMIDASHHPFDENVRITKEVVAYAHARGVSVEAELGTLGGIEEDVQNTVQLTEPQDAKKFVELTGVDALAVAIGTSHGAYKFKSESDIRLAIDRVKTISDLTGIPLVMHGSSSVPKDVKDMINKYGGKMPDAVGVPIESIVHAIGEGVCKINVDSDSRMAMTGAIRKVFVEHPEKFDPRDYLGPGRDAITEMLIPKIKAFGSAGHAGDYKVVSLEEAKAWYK
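Giardia FBPA (40 nM reagent) was preincubated 10 min at RT with compound (up to 57.5 uM final), then substrate plus GAPDH/TPI/NAD/arsenate coupling system with diaphorase/resazurin was added; resorufin fluorescence (525/598 nm) was read after 20 min.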
TbPYK inhibitor: qHTS of Trypanosoma Brucei Inhibitors | pyruvate kinase (Trypanosoma brucei), Q57TT1 | actives 0.12% (n = 410,000) | Potency, µM (titrated, usually from 76.8 µM), for inactives: top-dose activity, negative = inhibition, most hits filed as inhibitors | TbPYK enzyme, Kinase-Glo Plus ATP luminescence, 45 min; further: nearly all actives have a fitted effect of over 50% in size
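Assay buffer: 50 mM TEA pH 7.2, 100 mM KCl, 10 mM MgCl2, 0.05% BSA, 0.01% Tween-20. Pyruvate kinase from T. brucei plus substrate met compound, then ADP (130 uM final). Luminescence was read post 45 min RT.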
Active calls of the source: *; [ ] = another dose, or the depositor's remark. Unless noted, the call rests on the fitted dose curve; in most records, active means well fitted curve in the direction sought with a large enough effect; inconclusive means small, poorly fitted or top-dose-only effect, or another doubt; inactive means no such curve, though single readings can be large; an effect the other way counts as inactive or inconclusive. On the % scale 0 is the no-effect control and ±100 the full control effect; potency means the concentration at half of the fitted maximal effect.

Screening CCOC(=O)c1c(C)oc2c1c(C=NCCO)c(O)c1ccccc12 returned RE007 growth inh 14.0%, LmPK inhibitor -5.6%, Giardia FBPA inh 1.99µM* and TbPYK inhibitor -5.0%.
`O=C1/C(=C\c2cccnc2)CCc2ccccc21` gave RE007 growth inh inconclusive, LmPK inhibitor 15.8µM*, Giardia FBPA inh 0.1% and TbPYK inhibitor 5.5%.
`O=C(c1ccc(Br)o1)N1CCCc2ccccc21` gave RE007 growth inh inconclusive, LmPK inhibitor -11.3%, Giardia FBPA inh 5.1% and TbPYK inhibitor -4.8%.
`O=C(Nc1ccc(S(=O)(=O)Nc2ncccn2)cc1)c1ccc(Cl)c([N+](=O)[O-])c1` gave RE007 growth inh 1.9%, LmPK inhibitor 2.6%, Giardia FBPA inh -11.5% and TbPYK inhibitor -4.0%.
CCn1cc(-c2n[nH]c(=S)n2-c2ccc(C)cc2Br)c(=O)c2ccc(C)nc21 was read as RE007 growth inh -18.0%, LmPK inhibitor 7.94µM*, Giardia FBPA inh 4.4% and TbPYK inhibitor inconclusive.
COc1cc2c(cc1OC)[C@@H](Cc1cc(OC)c(OC)c(OC)c1)[N@+](C)(CCCOC(=O)CC/C=C/CCC(=O)OCCC[N@+]1(C)CCc3cc(OC)c(OC)cc3[C@H]1Cc1cc(OC)c(OC)c(OC)c1)CC2 was read as TbPYK inhibitor -1.0%.
Screening N#C/C(=C\c1cccnc1)C(=O)Nc1cccc2ccccc12 returned RE007 growth inh 31.6µM*, LmPK inhibitor 5.3%, Giardia FBPA inh -15.9% and TbPYK inhibitor -21.8%.
Screening O=c1c2ccccc2sn1-c1ccc(S(=O)(=O)N2CCCCC2)cc1 returned RE007 growth inh 1.5% and TbPYK inhibitor inconclusive.
`CC(C)c1cc(C(C)C)c(S(=O)(=O)Nc2cccc3cccnc23)c(C(C)C)c1` gave Giardia FBPA inh -20.9%.
Screening CC1COCC(C)N1C1=C(Cl)C(=O)c2ccccc2C1=O (stereo not given) returned RE007 growth inh 39.8µM* and TbPYK inhibitor 22.4µM*.
Screening O=C(Nc1ccncc1)C1COc2ccccc2O1 (stereo not given) returned RE007 growth inh -18.7%, LmPK inhibitor 2.5%, Giardia FBPA inh 1.8% and TbPYK inhibitor -2.2%.
For CCOC(=O)COc1ccc2c(C#N)c3ccccn3c2c1 the results were RE007 growth inh 2.4%, LmPK inhibitor 4.5%, Giardia FBPA inh 5.61µM* and TbPYK inhibitor -1.2%.
COc1ccc(S(=O)(=O)NCCc2sc(-c3cccnc3)nc2C)cc1OC was read as TbPYK inhibitor -1.9%.
`Cc1cc(C)c2c(=O)n(CC(=O)Nc3ccc(Cl)cc3)sc2n1` gave RE007 growth inh -4.9%, LmPK inhibitor -22.5%, Giardia FBPA inh -26.4% and TbPYK inhibitor inconclusive.
`COc1cccc(C(=O)NC(=S)Nc2ccccc2N2CCCC2)c1` gave RE007 growth inh inconclusive, LmPK inhibitor -1.3%, Giardia FBPA inh -12.3% and TbPYK inhibitor inconclusive.
For O=C(O)c1cc(N=Nc2c(O)ccc3ccccc23)cc(C(=O)O)c1 the results were RE007 growth inh -12.1%, LmPK inhibitor inconclusive, Giardia FBPA inh -16.7% and TbPYK inhibitor 12.6µM*.
For Cc1cc(Nc2ccccc2)n(-c2nc3ccccc3[nH]2)n1 the results were RE007 growth inh 35.5µM*, LmPK inhibitor 1.0%, Giardia FBPA inh inconclusive and TbPYK inhibitor -4.8%.
For Cc1nn(-c2ccccn2)c2c1C(=O)C(Br)CC2 (stereo not given) the results were RE007 growth inh 4.9%, LmPK inhibitor -12.3%[11.5 µM], Giardia FBPA inh 5µM* and TbPYK inhibitor inconclusive.
For Fc1ccc(Nc2nc3ccccc3n3cnnc23)c(F)c1 the results were TbPYK inhibitor 0.2%.
N/C(=N\OC(=O)c1ccc2c(c1)OCO2)c1cccnc1 was read as RE007 growth inh inconclusive, LmPK inhibitor 25.1µM*, Giardia FBPA inh 1.4% and TbPYK inhibitor -23.0%.
`CC(C1CC2CCC1C2)n1c(-c2cccs2)n[nH]c1=S` (stereo not given) gave RE007 growth inh 3.9%, LmPK inhibitor 5.01µM*, Giardia FBPA inh -3.5% and TbPYK inhibitor inconclusive.
For COc1ccc(NC(=O)c2cc([N+](=O)[O-])ccc2O)cc1 the results were RE007 growth inh 6.31µM*, LmPK inhibitor 12.6µM*, Giardia FBPA inh -21.8% and TbPYK inhibitor inconclusive.
Screening Oc1cc[c]([Hg][Cl])cc1 returned TbPYK inhibitor 1.41µM*.

Screening data deposited in PubChem by National Center for Advancing Translational Sciences (NCATS).
